Article PMC11574364

Tests used:
Experiment in all cases: protein domain microarray probed with biotinylated miRNA; Domain array: 20 mM Tris-HCl pH 7.4, 200 mM KCl, 0.2 mM EDTA, 0.05% NP40, 2 ug/ul heparin, overnight 4 C. ORF array: PBS pH 7.0 with RNase inhibitor, 100 ng RNA; high values mean tight binding
Details in all cases: ssRNA
hnRNP-M(3) = target: T1, hnRNP-M(3) (Homo sapiens, UniProt P52272)
T1 sequence: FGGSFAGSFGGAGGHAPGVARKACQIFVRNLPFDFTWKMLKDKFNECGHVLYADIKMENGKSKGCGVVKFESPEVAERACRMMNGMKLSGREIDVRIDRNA

NONO = target: T2, NONO (Homo sapiens, UniProt Q15233)
T2 sequence: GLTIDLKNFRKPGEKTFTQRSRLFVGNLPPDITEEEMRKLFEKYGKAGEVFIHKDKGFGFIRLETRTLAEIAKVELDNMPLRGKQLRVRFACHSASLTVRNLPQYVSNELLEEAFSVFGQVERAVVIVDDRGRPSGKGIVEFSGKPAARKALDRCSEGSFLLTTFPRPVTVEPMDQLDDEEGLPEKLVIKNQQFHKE

HNRNPCL3/4 = HNRNPCL3/4 (Homo sapiens, UniProt O60812)
HNRNPCL3/4, sequence (O60812 1-110): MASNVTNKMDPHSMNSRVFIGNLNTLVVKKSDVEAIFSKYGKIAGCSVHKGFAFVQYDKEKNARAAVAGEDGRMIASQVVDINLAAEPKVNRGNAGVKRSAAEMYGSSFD

ELAVL3 = ELAVL3 (Homo sapiens, UniProt Q14576)
ELAVL3, sequence (Q14576 20-367): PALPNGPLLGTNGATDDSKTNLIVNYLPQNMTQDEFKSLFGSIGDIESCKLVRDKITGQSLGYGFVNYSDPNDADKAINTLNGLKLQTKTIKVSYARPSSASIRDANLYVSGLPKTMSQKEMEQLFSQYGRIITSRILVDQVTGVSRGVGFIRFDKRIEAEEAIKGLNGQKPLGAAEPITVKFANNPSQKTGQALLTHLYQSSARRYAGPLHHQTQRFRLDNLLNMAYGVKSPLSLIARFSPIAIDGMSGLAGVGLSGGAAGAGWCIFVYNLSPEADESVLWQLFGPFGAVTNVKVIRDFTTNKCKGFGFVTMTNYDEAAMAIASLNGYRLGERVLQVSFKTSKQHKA

CPSF6 = CPSF6 (Homo sapiens, UniProt Q16630)
CPSF6, sequence (Q16630 60-180): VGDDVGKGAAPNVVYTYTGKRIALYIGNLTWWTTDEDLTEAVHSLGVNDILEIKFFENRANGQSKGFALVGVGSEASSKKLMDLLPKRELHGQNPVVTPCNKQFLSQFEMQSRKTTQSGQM

hnRNP-CL1 = hnRNP-CL1 (Homo sapiens, UniProt O60812)
hnRNP-CL1, sequence (O60812 1-110): as the sequence (O60812 1-110) above

EIF4B = EIF4B (Homo sapiens, UniProt P23588)
EIF4B, sequence (P23588 75-190): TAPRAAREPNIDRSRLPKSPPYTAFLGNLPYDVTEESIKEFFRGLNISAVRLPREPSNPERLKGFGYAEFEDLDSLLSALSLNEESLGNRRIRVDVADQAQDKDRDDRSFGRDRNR

HTF9C = target: T3, HTF9C (Homo sapiens, UniProt Q8IZ69)
T3 sequence: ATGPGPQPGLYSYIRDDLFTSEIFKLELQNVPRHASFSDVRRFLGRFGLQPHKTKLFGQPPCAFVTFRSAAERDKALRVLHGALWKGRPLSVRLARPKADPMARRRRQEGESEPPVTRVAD

NSAP1 = target: T4, NSAP1 (Homo sapiens, UniProt O60506)
T4 sequence: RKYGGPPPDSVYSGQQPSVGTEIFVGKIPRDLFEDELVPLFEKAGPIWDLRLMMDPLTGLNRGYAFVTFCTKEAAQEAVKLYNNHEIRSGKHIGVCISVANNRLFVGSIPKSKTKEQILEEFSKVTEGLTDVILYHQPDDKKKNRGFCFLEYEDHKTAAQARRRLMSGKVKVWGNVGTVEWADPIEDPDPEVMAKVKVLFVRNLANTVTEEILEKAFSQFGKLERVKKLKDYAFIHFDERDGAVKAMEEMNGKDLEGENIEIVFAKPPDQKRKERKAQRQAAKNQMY

DAZ2/3 = target: T5, DAZ2/3 (Homo sapiens, UniProt Q9NR90)
T5 sequence: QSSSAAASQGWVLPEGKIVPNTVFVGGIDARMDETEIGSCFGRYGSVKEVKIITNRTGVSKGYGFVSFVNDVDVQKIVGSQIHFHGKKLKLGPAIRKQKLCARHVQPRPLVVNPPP

hnRNP-D0 = hnRNP-D0 (Homo sapiens, UniProt Q14103)
hnRNP-D0, sequence (Q14103 80-280): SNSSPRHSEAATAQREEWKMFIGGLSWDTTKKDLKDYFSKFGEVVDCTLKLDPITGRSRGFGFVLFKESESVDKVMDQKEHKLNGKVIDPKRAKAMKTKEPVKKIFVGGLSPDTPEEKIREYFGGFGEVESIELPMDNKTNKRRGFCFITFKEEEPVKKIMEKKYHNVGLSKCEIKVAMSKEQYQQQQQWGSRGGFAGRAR

PABPC1L = PABPC1L (Homo sapiens, UniProt Q4VXU2)
PABPC1L, sequence (Q4VXU2 1-390): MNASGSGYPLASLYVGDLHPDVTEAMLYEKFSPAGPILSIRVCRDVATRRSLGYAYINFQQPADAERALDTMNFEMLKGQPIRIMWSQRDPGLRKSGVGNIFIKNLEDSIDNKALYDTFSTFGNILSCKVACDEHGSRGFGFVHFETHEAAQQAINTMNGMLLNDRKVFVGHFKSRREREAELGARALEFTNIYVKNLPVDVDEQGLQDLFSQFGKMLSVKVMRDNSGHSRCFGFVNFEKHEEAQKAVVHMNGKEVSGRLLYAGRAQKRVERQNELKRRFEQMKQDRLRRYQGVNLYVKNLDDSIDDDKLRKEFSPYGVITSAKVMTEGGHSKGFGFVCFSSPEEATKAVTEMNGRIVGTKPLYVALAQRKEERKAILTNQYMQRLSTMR

NCL = NCL (Homo sapiens, UniProt P19338)
NCL, sequence (P19338 288-670): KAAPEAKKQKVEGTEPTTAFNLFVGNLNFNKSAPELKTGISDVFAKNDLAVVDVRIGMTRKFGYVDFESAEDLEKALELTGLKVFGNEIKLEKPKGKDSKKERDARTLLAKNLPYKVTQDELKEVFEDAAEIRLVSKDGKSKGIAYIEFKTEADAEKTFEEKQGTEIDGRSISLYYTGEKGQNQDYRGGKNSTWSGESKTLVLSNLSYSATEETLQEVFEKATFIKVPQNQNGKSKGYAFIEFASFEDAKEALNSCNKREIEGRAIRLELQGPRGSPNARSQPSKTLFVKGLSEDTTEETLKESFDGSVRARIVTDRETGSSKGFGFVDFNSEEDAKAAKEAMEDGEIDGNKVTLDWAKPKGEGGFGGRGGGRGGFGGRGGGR

PABPN1 = target: T6, PABPN1 (Homo sapiens, UniProt Q86U42)
T6 sequence: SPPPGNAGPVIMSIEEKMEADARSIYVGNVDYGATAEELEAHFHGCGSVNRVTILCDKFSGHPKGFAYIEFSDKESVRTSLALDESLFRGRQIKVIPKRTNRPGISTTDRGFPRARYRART

CNOT4 = target: T7, CNOT4 (Homo sapiens, UniProt O95628)
T7 sequence: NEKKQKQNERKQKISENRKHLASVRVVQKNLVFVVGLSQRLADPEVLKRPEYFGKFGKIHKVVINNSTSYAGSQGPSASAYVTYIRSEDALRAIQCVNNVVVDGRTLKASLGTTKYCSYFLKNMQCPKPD

CSTF2 = target: T8, CSTF2 (Homo sapiens, UniProt P33240)
T8 sequence: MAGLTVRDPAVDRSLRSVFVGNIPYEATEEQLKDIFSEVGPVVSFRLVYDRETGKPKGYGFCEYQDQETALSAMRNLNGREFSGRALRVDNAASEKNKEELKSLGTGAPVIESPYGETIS

DRBP1(3-4) = target: T9, DRBP1(3-4) (Homo sapiens, UniProt Q8IUH3)
T9 sequence: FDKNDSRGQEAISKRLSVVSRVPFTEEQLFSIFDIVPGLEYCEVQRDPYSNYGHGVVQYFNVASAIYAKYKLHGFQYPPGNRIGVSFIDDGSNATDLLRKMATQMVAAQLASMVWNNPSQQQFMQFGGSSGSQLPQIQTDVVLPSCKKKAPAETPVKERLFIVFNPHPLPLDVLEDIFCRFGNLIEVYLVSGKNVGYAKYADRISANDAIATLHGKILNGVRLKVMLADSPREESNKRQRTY

hnRNP-A/B = hnRNP-A/B (Homo sapiens, UniProt Q99729)
hnRNP-A/B, sequence (Q99729 50-250): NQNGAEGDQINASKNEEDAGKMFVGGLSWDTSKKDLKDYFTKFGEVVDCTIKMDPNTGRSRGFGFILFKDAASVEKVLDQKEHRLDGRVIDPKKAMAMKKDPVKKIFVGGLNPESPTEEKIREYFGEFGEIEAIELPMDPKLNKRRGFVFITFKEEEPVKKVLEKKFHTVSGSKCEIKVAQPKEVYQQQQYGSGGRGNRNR

CPSF7 = target: T10, CPSF7 (Homo sapiens, UniProt Q8N684)
T10 sequence: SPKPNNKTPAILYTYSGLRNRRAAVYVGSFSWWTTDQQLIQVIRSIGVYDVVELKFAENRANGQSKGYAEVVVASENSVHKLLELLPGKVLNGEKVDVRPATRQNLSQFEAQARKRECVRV

HNRNPA1L2 = HNRNPA1L2 (Homo sapiens, UniProt Q32P51)
HNRNPA1L2, sequence (Q32P51 1-205): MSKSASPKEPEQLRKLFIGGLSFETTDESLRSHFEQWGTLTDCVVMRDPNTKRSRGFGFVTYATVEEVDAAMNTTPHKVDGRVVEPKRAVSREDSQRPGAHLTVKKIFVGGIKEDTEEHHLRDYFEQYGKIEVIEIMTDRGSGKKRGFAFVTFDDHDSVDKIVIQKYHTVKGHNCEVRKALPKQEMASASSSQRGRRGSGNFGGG

Sequence | binding signal (hnRNP-M(3)) [fluorescence intensity] | binding signal (NONO) [fluorescence intensity] | binding signal (HNRNPCL3/4) [fluorescence intensity] | binding signal (ELAVL3) [fluorescence intensity] | binding signal (CPSF6) [fluorescence intensity] | binding signal (hnRNP-CL1) [fluorescence intensity] | binding signal (EIF4B) [fluorescence intensity] | binding signal (HTF9C) [fluorescence intensity] | binding signal (NSAP1) [fluorescence intensity] | binding signal (DAZ2/3) [fluorescence intensity] | binding signal (hnRNP-D0) [fluorescence intensity] | binding signal (PABPC1L) [fluorescence intensity] | binding signal (NCL) [fluorescence intensity] | binding signal (PABPN1) [fluorescence intensity] | binding signal (CNOT4) [fluorescence intensity] | binding signal (CSTF2) [fluorescence intensity] | binding signal (DRBP1(3-4)) [fluorescence intensity] | binding signal (hnRNP-A/B) [fluorescence intensity] | binding signal (CPSF7) [fluorescence intensity] | binding signal (HNRNPA1L2) [fluorescence intensity]
UGAGGUAGUAGGUUGUGUGGUU | 112 ± 17.8 | 62.6 ± 1.97 | 36.4 ± 6.48 | 1280 ± 96.1 | 32.1 ± 8.4 | 77.6 ± 17.1 | 2502 ± 2.61 | 182 ± 12.4 | 1770 ± 45.4 | 288 ± 6.91 | 1275 ± 12.6 | 1150 ± 102 | 2320 ± 38.6 | 2208 ± 3.21 | 448 ± 8.85 | 1760 ± 71.7 | 117 ± 36.4 | 1294 ± 7.55 | 106 ± 4.55 | 551 ± 58
UGAGGUAGUAGGUUGUAUGGUU | 78.7 ± 6.91 | 41.2 ± 0.665 | 34.6 ± 6.43 | 1020 ± 53.3 | 26.1 ± 6.17 | 43.3 ± 2.77 | 2140 ± 29.2 | 104.2 ± 0.884 | 1830 ± 24.4 | 151 ± 11.5 | 1386 ± 9.72 | 1355 ± 13.5 | 2733 ± 6.99 | 2730 ± 37.5 | 263.8 ± 1.66 | 877 ± 50.3 | 95.6 ± 13.4 | 1148 ± 9.7 | 58.9 ± 3.79 | 644 ± 46.8
UGAGGUAGUAGGUUGUAUAGUU | 22.8 ± 3.08 | 20.7 ± 2.69 | 22.3 ± 2.99 | 476 ± 12.5 | 23 ± 8.56 | 31.8 ± 10.7 | 883 ± 50 |  | 755 ± 86.6 | 37.8 ± 6.41 | 580 ± 40.2 | 626 ± 62.6 | 1458 ± 3.11 | 2100 ± 89.2 | 73.77 ± 0.226 | 546 ± 37.1 |  | 453 ± 6.64 | 21.4 ± 4.04 | 226 ± 23.1
UAGCUUAUCAGACUGAUGUUGA | 20.6 ± 3.13 |  | 22.52 ± 0.0849 | 508 ± 14.6 | 36.4 ± 14.3 |  | 24.6 ± 5.08 |  | 42.1 ± 2.96 | 153 ± 9.91 | 106 ± 5.55 | 126 ± 31.5 | 1820 ± 62.5 | 329 ± 38.4 | 35.05 ± 0.099 | 142 ± 42.3 |  | 108 ± 7.62 |  | 
AGAGGUAGUAGGUUGCAUAGUU | 68.4 ± 19.5 | 26.1 ± 4.07 |  | 1430 ± 30.2 |  |  | 3250 ± 198 | 78 ± 2.68 | 1900 ± 59.9 | 260 ± 18.7 | 1690 ± 40.2 | 1740 ± 116 | 3640 ± 50 | 3510 ± 43.1 | 230 ± 7.35 | 1640 ± 152 | 63.1 ± 5.42 | 1830 ± 93.1 | 48.3 ± 8.88 | 630 ± 43.3
CAGUGCAAUGAUGAAAGGGCAU | 37.9 ± 1.35 |  | 29.9 ± 0.976 | 868 ± 33.5 | 39.2 ± 6.51 | 23 ± 5.29 | 1810 ± 123 | 52.8 ± 3.39 | 398 ± 6.14 | 70.6 ± 0.849 | 338 ± 13.6 | 990.7 ± 2.47 | 2833 ± 25.8 | 2170 ± 30.4 | 235.49 ± 0.198 | 484 ± 5.24 | 77 ± 15.6 | 1111 ± 3.46 | 47.8 ± 6.69 | 236 ± 20
